Measured values published in the supplement of paper PMC6555819.

Columns and labels:
Assay in all cases: PBM binding z-score (relative to random genomic background probes); higher = stronger binding; sequences stand for … in GC…GCGATTGACAGCGTAGAATGAAGG
[1] = test system: FXR:RXRa (NR concentration 270 nM, RXRa partner concentration 90 nM)
How it was run: (§1)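 For binding z-scores, the reference was random background probes on custom Agilent 4×180K protein-binding microarrays. These arrays were incubated 1 h with ligand-free nuclear receptor dimers in PBS pH 7.4, 2% milk, 0.02% Triton X-100, 1 mM DTT, 0.2 mg/mL BSA and 0.4 mg/ml salmon testes DNA. Fluorescence was scanned after antibody detection of each partner (one per run) and regression-normalized.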

[2] = test system: LXRa:RXRa (NR concentration 270 nM, RXRa partner concentration 90 nM)
How it was run: as §1

[3] = test system: LXRa homodimer (NR concentration 270 nM)
How it was run: as §1

[4] = test system: LXRb:RXRa (NR concentration 270 nM, RXRa partner concentration 90 nM)
How it was run: as §1

[5] = test system: LXRb homodimer (NR concentration 270 nM)
How it was run: as §1

[6] = test system: PPARa:RXRa (NR concentration 270 nM, RXRa partner concentration 90 nM)
How it was run: as §1

[7] = test system: PPARg:RXRa (NR concentration 180 nM, RXRa partner concentration 90 nM)
How it was run: as §1

[8] = test system: PPARg:RXRa 270nM:90nM, anti-RXR (NR concentration 270 nM, RXRa partner concentration 90 nM)
How it was run: as §1

[9] = test system: PPARg:RXRa 30nM:10nM, anti-RXR (NR concentration 30 nM, RXRa partner concentration 10 nM)
How it was run: as §1

[10] = test system: PPARg:RXRa 90nM:30nM, anti-RXR (NR concentration 90 nM, RXRa partner concentration 30 nM)
How it was run: as §1

| Sequence | PBM binding z-score [1] | PBM binding z-score [2] | PBM binding z-score [3] | PBM binding z-score [4] | PBM binding z-score [5] | PBM binding z-score [6] | PBM binding z-score [7] | PBM binding z-score [8] | PBM binding z-score [9] | PBM binding z-score [10] |
| --- | --- | --- | --- | --- | --- | --- | --- | --- | --- | --- |
| TTACCAAGGTGAGCTGGGGTCGTTGATCCAACTC | 0.996 | 0.819 | -0.542 | 1.37 | -0.609 | 2.37 | 0.431 | 1.19 | -0.099 | 0.415 |
| CAAACTAGGTTACAGAGGTCAAAGTCCGTGCGTA | 6.15 | 6.43 | 7.09 | 5.72 | 2.18 | 5.82 | 7.94 | 7.19 | 5.19 | 6.82 |
| CAAACTAGGTCAAAGGTCAAAGTCGAGCCAACCA | 8.73 | 7.31 | 6.02 | 7.38 | 3.55 | 7.8 | 14 | 11.4 | 12.3 | 13.1 |
| TCATATAGTTAATACAGGTGAAAGTCGGCATCTA | 1.36 | 1.88 | 0.641 | 1.3 | 0.448 | 1.8 | 1.13 | 2.41 | 4.54 | 3.7 |
| TAGCGTAGGTCAGATCGGGCCAGTATACGCTATA | 2.62 | 1.36 | -0.421 | 0.809 | -0.55 | 1.99 | 0.602 | 0.725 | 0.0137 | 0.225 |
| TCTTTTAGATCAAGCAGGTTAAGAAAGCCTGAGT | 0.715 | 0.67 | -0.177 | 0.588 | 0.409 | 1.02 | -0.669 | 1.68 | 3.39 | 2.56 |
| AGAACGAGGGCACGCTGATTTGATAGCAGAGTAG | 0.707 | 0.541 | -0.464 | 0.172 | -0.795 | 2.31 | 2.24 | 1.79 | 0.45 | 1.1 |
| CCGACTGGGACAGAAAGGTTACCATACCATCCGG | 0.177 | 0.493 | -0.124 | 0.512 | -1.05 | 1.71 | 1.4 | 1.74 | 0.364 | 1.34 |
| AGAATGAGGTTCTTAAGATCAGGGAATTGCGGTC | -0.335 | -0.575 | -0.571 | -0.551 | -0.54 | -0.0387 | 0.197 | -0.0485 | -0.306 | 0.0331 |
| TGTCAAAGTTCAAAGGTAACGTACGTATCCACAC | 7.21 | 6.37 | 4.32 | 4.74 | 1.52 | 5.75 | 8.65 | 7.29 | 4.86 | 7.11 |
| TCTAGTTGGTCACGCAGGTCACACACGACGGGTA | 1.94 | 1.98 | 1.08 | 2.09 | 0.279 | 2.87 | 2.09 | 2.99 | 3.37 | 2.92 |
| TCTGGGAGGACACGAAAGGTCAGAGCTCGACATC | 3.35 | 4.18 | 3.31 | 3.11 | 0.345 | 3.51 | 1.49 | 2.81 | 1.88 | 2.34 |
| CCTTAAGGGTCACTCCAGGTTATAGCATCGGAGT | 6.75 | 7.97 | 3.36 | 5.9 | 0.565 | 5.33 | 4.86 | 5.1 | 2.01 | 4.34 |
| AGAATGAAGTTATTAAGATCAGGGAATTGCGGTC | -0.377 | -0.535 | -0.241 | -0.514 | -0.42 | -0.386 | 0.173 | -0.222 | 0.106 | 0.114 |
| GCGACTGGGGCATCAGCAGGCTACCATAACTTAA | -0.662 | -0.723 | -0.307 | -0.378 | -1.43 | 0.138 | 0.565 | 0.457 | -1.02 | -0.389 |
| GAGACTGGGGCAAAGCAGGTTACCATAAGGTTGG | 0.509 | 0.532 | -0.00898 | 0.677 | -0.382 | 2.04 | 2.19 | 1.98 | 0.147 | 1.35 |
| CTCGAAAGGTCGTGCTCAAGTGAGTATACCAAAC | 5.4 | 3.95 | 0.0272 | 3.51 | 0.363 | 4.73 | 2.57 | 3.77 | 0.732 | 2.35 |
| CGAACTAGGTCAGCACAGGACAGTGAAGGATGAT | 1.86 | 1.18 | -0.345 | 0.466 | -0.737 | 3.51 | 6.07 | 5.31 | 2.4 | 4.32 |
| CCTACTGGGCCACGAAAGGTCATTCATTCAGTGA | 3.89 | 5.43 | 6.05 | 4.47 | 0.659 | 4.73 | 4.8 | 5.02 | 1.88 | 4.42 |
| GCTAGTTGGCCAGTAAAAGGTCACACACCGGTCG | 2.93 | 4.16 | 3.87 | 4.02 | 0.221 | 4.29 | 1.91 | 3.48 | 1.25 | 2.46 |
| CTACCAAGGTGAACAAGGTCGCTGATTACTATTC | 1.1 | 1.05 | -0.405 | 1.37 | -0.68 | 2.38 | 1.17 | 1.36 | -0.0103 | 0.78 |
| CCTACTGGGCCATTCAGAGGTAATTGATCATATG | -0.331 | -0.32 | -0.381 | -0.312 | -0.992 | 0.524 | 0.262 | 0.25 | -0.481 | -0.189 |
| CCGACTGGGGCAAGGTTAACATAACGCACAGCCA | 0.315 | 0.681 | -0.0664 | 0.737 | -0.786 | 2.59 | 4.38 | 4.92 | 2.68 | 4.38 |
| TCATATAGGTAGTACAGGTGAAAGTCGGCATCTA | 1.11 | 1.01 | 0.38 | 0.84 | 0.0864 | 1.2 | 0.65 | 2.23 | 3.57 | 3.13 |
